# In PubChem BioAssay (NCATS):
# Unmarked numbers belong to inactive results. Records with an inconclusive call do not appear. Where a call stands in place of a potency, no number is given. Active and inactive are the calls of the source. Unless noted, the call rests on the fitted dose curve; in most records, active means well fitted curve in the direction sought with a large enough effect; inconclusive means small, poorly fitted or top-dose-only effect, or another doubt; inactive means no such curve, though single readings can be large; an effect the other way counts as inactive or inconclusive.
# Columns and labels:
# [1] = biological target: Glucocorticoid receptor (Homo sapiens) (UniProt P04150); test: GR-GFP Redistribution (AID 450;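 active means compounds whose dose series gives a full or clear partial fitted curve of increased nuclear translocation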; further: potency means the concentration at half of the fitted maximal effect); conditions: U2OS GR-GFP nuclear translocation, laser cytometry, 2 h
# [2] = biological target: Glucocorticoid receptor (Homo sapiens) (UniProt P04150); test: GR-EFC Redistribution (AID 451; calls by dose curve; further: potency means the concentration at half of the fitted maximal effect); conditions: CHO-K1 GR-EFC translocation, beta-gal luminescence, 2 h
# In short: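 CHO-K1 cells stably expressing nuclear-localized β-gal enzyme acceptor and GR fused C-terminally to the enzyme donor fragment; ligand-driven nuclear translocation restores β-gal by complementation. Compounds titrated up to 46 uM final, 2 h at 37 °C; luminescence read.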
# [3] = biological target: Mitogen-activated protein kinase 10 (Mus musculus) (UniProt Q61831); test: JNK3 AlphaScreen Assay (AID 530; active means well fitted curve in either direction with a large enough effect, not every such curve was filed as active;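 further: kinase came from lysate of stimulated human HepG2 cells; signal reports phosphorylation of biotinylated GST-cJun 1-79 at Ser73 with 10 µM ATP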); conditions: JNK3 lysate, c-Jun phosphorylation; series mostly up to 57.1 µM
# In short: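 Biotinylated GST-cJun(1-79) served as substrate for JNK3 in HepG2 lysates stimulated with IL-1beta and TNF-alpha. ATP was 10 uM final, pH 7.6. Ser73 phosphorylation was quantified by AlphaScreen (680 nm excitation).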
# [4] = biological target: Cytochrome P450 3A4 (Homo sapiens) (UniProt P08684); test: qHTS Assay for Activators of Cytochrome P450 3A4 (AID 885); conditions: recombinant CYP3A4, Luciferin-PPXE luminescence, 60 min; series mostly up to 57.1 µM; further: nearly all actives have a fitted effect of over 65% in size
# In short: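 Activators are scored by enhanced luminescence from CYP3A4 conversion of luciferin-PPXE (25uM, equal to KM) to luciferin, after 60 min at RT with an NADPH-regenerating system.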
# [5] = biological target: DNA dC->dU-editing enzyme APOBEC-3G (Homo sapiens) (UniProt Q9HC16); test: qHTS for inhibitors of Vif-A3G interactions: Validation (AID 588379); conditions: Vif-A3G protein interaction assay; series mostly up to 46.1 µM
# In short: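 Yellow fluorescence (Ex 488, Em 500-530) of Vif-coexpressing HeLa A3G-eYFP cells, scanned by Acumen cytometer, reports blocked A3G degradation. Cells plated at 700/well overnight at 37 deg C before compound addition, then a further overnight compound incubation at 37 deg C.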
# Furin (Homo sapiens) = Furin (Homo sapiens) (UniProt P09958); test: Furin counterscreen qHTS for Zika virus inhibitors (AID 1347149); conditions: furin enzymatic counterscreen, fluorogenic substrate; series mostly up to 114 µM; further: nearly all actives have a fitted effect of over 70% in size; further: potency means the concentration at half of the fitted maximal effect
# In short: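 Counterscreen measures cleavage of 2 microM BOC-RVRR-AMC, below its ~15 microM Km, by 5 nM full-length human furin at pH 7.0 after a 15-min compound preincubation. Inhibition derives from the 15-min fluorescence increase at 37C.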
# [6] = test system: Zika virus NS2B-NS3 protease (linked construct); test: Confirmatory screen NINDS AMC qHTS for Zika virus inhibitors (AID 1347152); conditions: Purified linked NS2B-NS3, AMC substrate fluorescence; series mostly up to 110 µM; further: potency means the concentration at half of the fitted maximal effect; nearly all actives have a fitted effect of over 70% in size
# In short: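 Purified NS2B-NS3 protease with NS2B hydrophilic domain linked to NS3 protease domain by flexible linker, 1 nM final in 10 mM Tris-HCl pH 8.0, 0.01% Tween 20. Compounds preincubated 15 min, room temperature; Bz-Nle-KRR-AMC 10 microM (Km 18.3 µM); 15-min fluorescence change, 4-parameter Hill fit.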
# [7] = test system: Zika virus NS2B-NS3 protease; test: Primary screen GU AMC qHTS for Zika virus inhibitors (AID 1347154); conditions: Zika NS2B-NS3 unlinked protease, AMC fluorogenic substrate; series mostly up to 54.1 µM; further: potency means the concentration at half of the fitted maximal effect; nearly all actives have a fitted effect of over 70% in size
# In short: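 Unlinked Zika NS2B hydrophilic domain/NS3 protease domain noncovalent complex (25 nM final) in 10 mM Tris-HCl pH 8.0, 0.01% Tween 20, with AMC peptide substrate. Fluorescence (ex 340, em 450 nm) change over 15 min, room temperature; percent inhibition fitted to 4-parameter Hill equation.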
# [8] = Confirmatory screen NINDS Rhodamine qHTS for Zika virus inhibitors (AID 1347161); conditions: purified enzyme assay, Rhodamine110 substrate fluorescence, 15 min; series mostly up to 114 µM; further: nearly all actives have a fitted effect of over 60% in size; further: potency means the concentration at half of the fitted maximal effect
# In short: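 qHTS dose-response: 25 nM linked protease, pH 8.0 Tris/Tween buffer, cpd titration, 15 min RT preinc, 1.5 microM Rhod110 peptide, 15 min reaction (~15% conversion), Ex480/Em540; 4-parameter Hill fit.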
# [9] = Vero cells viability qHTS for Zika virus inhibitors (AID 1347167); conditions: cytotoxicity counter-screen (Zika); series mostly up to 45.9 µM
# In short: (§1)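 To flag cytotoxic protease inhibitors, viability is measured by ATP-dependent luminescence (CellTiter Glo) after cells attached overnight receive compound for 24 to 48 hours in DMEM with 4% FBS.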
# [10] = HepG2 cells viability qHTS for Zika virus inhibitors (AID 1347168); conditions: Zika counter-screen; series mostly up to 45.9 µM
# In short: as §1
# [11] = biological target: Rap guanine nucleotide exchange factor 3 (Homo sapiens) (UniProt O95398); test: Confirmatory qHTS for antagonist of cAMP-regulated guanine nucleotide exchange factor 3 (EPAC1) (AID 1645880); conditions: EPAC1 Rap1B-BODIPY-GDP exchange, fluorescence; series mostly up to 115 µM; further: nearly all actives have a fitted effect of over 55% in size
# In short: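 Released BODIPY-GDP fluoresces less than Rap1-bound BODIPY-GDP; the signal is followed at 480/540 nm at 5-min intervals over 30 min, after 5 min at room temperature. Reactions contain 100 nM EPAC1, 250 nM RAP1B-BODIPY-GDP and 50 uM GDP; results are normalized to ATA and DMSO.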
# [12] = biological target: Rap guanine nucleotide exchange factor 3 (Homo sapiens) (UniProt O95398); test: Confirmatory qHTS for agonist of cAMP-regulated guanine nucleotide exchange factor 3 (EPAC1) (AID 1645881); conditions: EPAC1 Rap1B BODIPY-GDP exchange fluorescence, 100% = cAMP control response; series mostly up to 154 µM;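 further: EPAC1 catalysed release of BODIPY-GDP from Rap1B seen as fluorescence loss; nearly all actives have a fitted effect of over 75% in size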
# [13] = biological target: Rap guanine nucleotide exchange factor 4 (Homo sapiens) (UniProt Q8WZA2); test: Confirmatory qHTS for antagonist of cAMP-regulated guanine nucleotide exchange factor 4 (EPAC2) (AID 1645885); conditions: EPAC2 Rap1B-BODIPY-GDP exchange fluorescence, biochemical; series mostly up to 114 µM; further: nearly all actives have a fitted effect of over 25% in size
# [14] = Confirmatory screen GU Rhodamine qHTS for Zika virus inhibitors qHTS (AID 1347157); conditions: purified enzyme assay, Rhodamine110 substrate fluorescence, 15 min; series mostly up to 114 µM; further: potency means the concentration at half of the fitted maximal effect; nearly all actives have a fitted effect of over 70% in size
# In short: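 Unlinked NS2B/NS3, 25 nM; Rhod110 peptide, 1.5 microM; compounds, up to 114 microM. Reaction run 15 min at RT in 10 mM Tris-HCl pH 8.0, 0.01% Tween 20; kinetic fluorescence change fitted with a 4-parameter Hill model.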
# [15] = ZIKV-mCherry secondary qHTS for Zika virus inhibitors (AID 1347158); conditions: Vero cells, ZIKV-mCherry infection imaging, 48-72 h; series mostly up to 49.2 µM; further: top concentration of the series differs between compounds
# In short: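 Read-out is percent infection: mCherry-positive Vero cells (nuclear-proximal intensity >450 RFU, 3 SD above negative controls) counted by high-content imaging of Hoechst-stained, PFA-fixed wells after 48-72 h with ZIKV-mCherry at MOI 1 and compound.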
# [16] = test system: Zika virus NS2B-NS3 protease (linked); test: 384 well plate NINDS AMC confirmatory qHTS for Zika virus inhibitors (AID 1347163); conditions: Recombinant NS2B-NS3 protease, Ac-VKTGKR-AMC fluorescence; series mostly up to 1 mM; further: potency means the concentration at half of the fitted maximal effect; nearly all actives have a fitted effect of over 50% in size
# In short: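 Enzyme (5, 30 or 60 nM final) first met test compounds for ~15 min. The AMC-tagged peptide Ac-VKTGKR-AMC followed at 30 microM. Fluorescence was then recorded at 25 min and scaled against no-enzyme and no-inhibitor wells.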
# [17] = Tertiary RLuc qRT-PCR qHTS assay for Zika virus inhibitors (AID 1347169); conditions: infected Vero cells, reporter luminescence, 48-72 h; series mostly up to 1.74 µM; further: top concentration of the series differs between compounds; nearly all actives have a fitted effect of over 55% in size
# In short: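 Vero cells (1,000 per well) plated overnight at 37 degrees C, treated with compound in DMSO, then infected with recombinant ZIKV-RLuc (Cambodian) at MOI 1-2 for 48-72 hrs. Live-cell Renilla luciferase substrate added; luminescence read after 1-1.5 hrs.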
# [18] = test system: Zika virus NS2B-NS3 protease (unlinked complex); test: Confirmatory screen GU AMC qHTS for Zika virus inhibitors (AID 1347153); conditions: Recombinant NS2B-NS3 protease, AMC substrate fluorescence; series mostly up to 111 µM; further: nearly all actives have a fitted effect of over 70% in size
# In short: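 Fluorescence change (ex 340/em 450 nm) over 15 min, ~20% substrate conversion, normalized to no-inhibitor and no-enzyme controls, then Hill-fitted. Unlinked protease at 25 nM; AMC peptide 10 µM.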
# [19] = Primary qHTS for small molecule stabilizers of the endoplasmic reticulum resident proteome: Secreted ER Calcium Modulated Protein (SERCaMP) assay (AID 1508630); conditions: SH-SY5Y GLuc-SERCaMP (Gaussia luciferase released on ER calcium loss) secretion, thapsigargin, luminescence; series mostly up to 38.4 µM
# In short: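 The SH-SY5Y reporter protocol was run at 3 concentrations up to 38.3 uM (primary) or 11 concentrations (follow-up): 16 h compound, 100 nM thapsigargin for 4 h, then extracellular luciferase luminescence.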
# [20] = test system: Zika virus NS2B-NS3 protease (linked construct); test: 384 well plate NINDS Rhodamine confirmatory qHTS for Zika virus inhibitors (AID 1347164); conditions: rhodamine-110 peptide substrate fluorescence; series mostly up to 1 mM;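 further: fluorescence from protease cleavage of Ac-LKRR-rhodamine 110 substrate; potency means the concentration at half of the fitted maximal effect; nearly all actives have a fitted effect of over 65% in size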
# In short: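 Linked protease at a final 5 nM, 30 nM or 60 nM was preincubated ~15 min with compounds, then given 10 microM Ac-LKRR-Rhodamine 110. Fluorescence (ex 485/em 538 nm) after 25 min in the dark at room temperature.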
# Furin (Homo sapiens), sequence (P09958 whole entry, looked up): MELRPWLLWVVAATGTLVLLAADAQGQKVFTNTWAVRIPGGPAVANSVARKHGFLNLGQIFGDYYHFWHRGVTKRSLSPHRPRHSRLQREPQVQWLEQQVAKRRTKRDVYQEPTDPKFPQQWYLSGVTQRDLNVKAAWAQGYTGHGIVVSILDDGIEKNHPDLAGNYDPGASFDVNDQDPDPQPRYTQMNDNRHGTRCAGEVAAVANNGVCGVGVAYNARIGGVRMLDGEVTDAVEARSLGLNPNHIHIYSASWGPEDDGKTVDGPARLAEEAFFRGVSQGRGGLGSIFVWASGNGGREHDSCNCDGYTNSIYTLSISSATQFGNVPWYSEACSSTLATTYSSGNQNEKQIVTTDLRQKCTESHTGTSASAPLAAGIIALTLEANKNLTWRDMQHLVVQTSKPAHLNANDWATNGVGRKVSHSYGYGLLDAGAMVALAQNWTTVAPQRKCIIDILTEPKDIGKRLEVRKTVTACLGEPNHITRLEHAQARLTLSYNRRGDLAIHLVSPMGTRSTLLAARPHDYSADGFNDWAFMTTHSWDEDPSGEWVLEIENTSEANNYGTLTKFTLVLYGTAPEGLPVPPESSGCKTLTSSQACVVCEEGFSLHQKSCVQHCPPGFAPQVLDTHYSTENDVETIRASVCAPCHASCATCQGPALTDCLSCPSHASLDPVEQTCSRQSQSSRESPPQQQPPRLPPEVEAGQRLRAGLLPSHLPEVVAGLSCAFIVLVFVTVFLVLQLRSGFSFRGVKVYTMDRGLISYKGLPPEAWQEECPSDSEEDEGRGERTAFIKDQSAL
# Glucocorticoid receptor (Homo sapiens), sequence (P04150 whole entry, looked up, the tested form may be a part): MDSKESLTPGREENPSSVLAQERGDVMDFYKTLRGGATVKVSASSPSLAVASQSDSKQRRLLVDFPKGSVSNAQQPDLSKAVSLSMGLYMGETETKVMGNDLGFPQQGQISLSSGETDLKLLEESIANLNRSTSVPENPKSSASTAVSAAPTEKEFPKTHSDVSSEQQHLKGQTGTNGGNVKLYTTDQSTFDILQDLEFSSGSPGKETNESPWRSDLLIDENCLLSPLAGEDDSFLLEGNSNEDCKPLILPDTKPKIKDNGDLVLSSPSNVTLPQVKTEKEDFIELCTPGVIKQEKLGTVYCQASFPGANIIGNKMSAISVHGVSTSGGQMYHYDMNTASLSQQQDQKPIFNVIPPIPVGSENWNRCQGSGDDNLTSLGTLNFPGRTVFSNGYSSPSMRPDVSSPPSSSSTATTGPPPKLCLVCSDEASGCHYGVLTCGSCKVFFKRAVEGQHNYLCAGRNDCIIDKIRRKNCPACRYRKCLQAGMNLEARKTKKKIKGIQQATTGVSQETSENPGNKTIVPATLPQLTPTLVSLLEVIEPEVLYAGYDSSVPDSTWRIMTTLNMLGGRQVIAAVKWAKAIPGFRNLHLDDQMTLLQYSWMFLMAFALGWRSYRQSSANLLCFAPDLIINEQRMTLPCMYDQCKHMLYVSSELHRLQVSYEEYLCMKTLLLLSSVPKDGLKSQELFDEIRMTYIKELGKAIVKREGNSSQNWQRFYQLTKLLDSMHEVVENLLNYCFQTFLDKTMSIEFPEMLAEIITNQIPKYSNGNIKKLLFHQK
# Rap guanine nucleotide exchange factor 3 (Homo sapiens), sequence (O95398 whole entry, looked up): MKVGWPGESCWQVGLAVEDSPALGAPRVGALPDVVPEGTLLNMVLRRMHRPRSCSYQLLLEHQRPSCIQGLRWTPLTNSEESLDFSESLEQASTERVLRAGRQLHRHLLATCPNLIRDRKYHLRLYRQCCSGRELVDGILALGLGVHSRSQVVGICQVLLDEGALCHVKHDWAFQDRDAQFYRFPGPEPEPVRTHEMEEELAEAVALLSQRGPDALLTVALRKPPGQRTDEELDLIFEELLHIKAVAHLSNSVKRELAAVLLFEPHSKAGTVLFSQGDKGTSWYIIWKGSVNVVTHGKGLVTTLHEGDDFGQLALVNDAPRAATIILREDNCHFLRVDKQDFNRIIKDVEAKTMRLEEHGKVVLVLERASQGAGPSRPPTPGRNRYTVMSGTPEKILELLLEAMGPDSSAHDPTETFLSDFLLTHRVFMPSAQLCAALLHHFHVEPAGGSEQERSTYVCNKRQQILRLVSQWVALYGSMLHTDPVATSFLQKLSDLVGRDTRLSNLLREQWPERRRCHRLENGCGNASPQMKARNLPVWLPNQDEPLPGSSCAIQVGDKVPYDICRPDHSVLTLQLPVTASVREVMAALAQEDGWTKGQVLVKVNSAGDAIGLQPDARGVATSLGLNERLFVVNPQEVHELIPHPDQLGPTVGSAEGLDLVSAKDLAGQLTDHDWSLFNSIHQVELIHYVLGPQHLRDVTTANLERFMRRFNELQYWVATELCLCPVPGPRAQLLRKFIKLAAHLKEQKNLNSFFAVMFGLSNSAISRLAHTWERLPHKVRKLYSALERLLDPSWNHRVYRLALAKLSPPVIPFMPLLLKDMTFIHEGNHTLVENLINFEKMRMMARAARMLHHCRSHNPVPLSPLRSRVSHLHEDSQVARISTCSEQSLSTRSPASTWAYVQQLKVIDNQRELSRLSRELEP
# Rap guanine nucleotide exchange factor 4 (Homo sapiens), sequence (Q8WZA2 whole entry, looked up): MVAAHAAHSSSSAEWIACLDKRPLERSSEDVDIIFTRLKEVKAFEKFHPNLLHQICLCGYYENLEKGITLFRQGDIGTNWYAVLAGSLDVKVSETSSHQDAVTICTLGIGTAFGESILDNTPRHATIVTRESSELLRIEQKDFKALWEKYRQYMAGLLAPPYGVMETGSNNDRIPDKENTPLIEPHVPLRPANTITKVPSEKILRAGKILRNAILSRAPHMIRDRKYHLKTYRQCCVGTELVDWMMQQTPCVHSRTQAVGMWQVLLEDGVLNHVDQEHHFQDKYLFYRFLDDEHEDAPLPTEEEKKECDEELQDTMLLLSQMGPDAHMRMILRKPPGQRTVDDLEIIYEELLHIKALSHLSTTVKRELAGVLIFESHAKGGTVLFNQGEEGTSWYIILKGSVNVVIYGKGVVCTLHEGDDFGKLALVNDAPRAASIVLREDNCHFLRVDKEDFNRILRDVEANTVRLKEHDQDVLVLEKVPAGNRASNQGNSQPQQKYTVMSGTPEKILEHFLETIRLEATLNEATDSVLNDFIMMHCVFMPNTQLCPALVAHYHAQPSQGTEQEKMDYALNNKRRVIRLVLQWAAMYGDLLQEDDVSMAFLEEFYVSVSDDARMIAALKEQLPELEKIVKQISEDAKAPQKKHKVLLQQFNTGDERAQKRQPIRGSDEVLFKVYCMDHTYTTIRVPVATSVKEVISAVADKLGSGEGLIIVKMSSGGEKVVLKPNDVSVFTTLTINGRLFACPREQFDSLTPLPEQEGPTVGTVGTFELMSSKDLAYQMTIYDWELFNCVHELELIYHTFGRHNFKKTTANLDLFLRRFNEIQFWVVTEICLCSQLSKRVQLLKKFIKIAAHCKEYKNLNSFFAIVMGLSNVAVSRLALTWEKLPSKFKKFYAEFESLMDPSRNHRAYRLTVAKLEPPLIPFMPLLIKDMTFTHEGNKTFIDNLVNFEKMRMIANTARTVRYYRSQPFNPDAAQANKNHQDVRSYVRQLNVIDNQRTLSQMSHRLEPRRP
# DNA dC->dU-editing enzyme APOBEC-3G (Homo sapiens), sequence (Q9HC16 whole entry, looked up): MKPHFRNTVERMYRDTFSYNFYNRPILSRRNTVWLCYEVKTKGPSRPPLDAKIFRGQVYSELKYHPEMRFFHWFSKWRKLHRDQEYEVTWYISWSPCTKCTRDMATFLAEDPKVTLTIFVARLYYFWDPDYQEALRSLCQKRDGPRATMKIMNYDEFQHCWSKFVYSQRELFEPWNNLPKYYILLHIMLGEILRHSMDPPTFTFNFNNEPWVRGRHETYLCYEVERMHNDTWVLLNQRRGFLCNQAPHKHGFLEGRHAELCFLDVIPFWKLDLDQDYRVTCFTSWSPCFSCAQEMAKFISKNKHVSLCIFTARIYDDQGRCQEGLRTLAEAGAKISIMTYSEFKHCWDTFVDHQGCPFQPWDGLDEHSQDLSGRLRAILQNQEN
# Cytochrome P450 3A4 (Homo sapiens), sequence (P08684 whole entry, looked up): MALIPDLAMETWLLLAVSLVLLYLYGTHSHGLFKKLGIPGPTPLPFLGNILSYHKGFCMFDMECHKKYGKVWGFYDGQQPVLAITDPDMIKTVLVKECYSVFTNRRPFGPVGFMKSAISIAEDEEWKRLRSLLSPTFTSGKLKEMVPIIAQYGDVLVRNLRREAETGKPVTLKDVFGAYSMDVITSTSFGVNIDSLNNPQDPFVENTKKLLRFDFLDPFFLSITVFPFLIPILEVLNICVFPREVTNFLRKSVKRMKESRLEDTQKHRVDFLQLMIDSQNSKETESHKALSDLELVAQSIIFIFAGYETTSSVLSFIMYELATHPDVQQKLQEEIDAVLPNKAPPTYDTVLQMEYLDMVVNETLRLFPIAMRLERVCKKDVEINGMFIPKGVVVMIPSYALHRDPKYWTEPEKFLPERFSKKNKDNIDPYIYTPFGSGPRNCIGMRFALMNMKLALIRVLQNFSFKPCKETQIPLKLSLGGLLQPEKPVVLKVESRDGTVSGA
smiles,measurement,setting,value
COc1ccc(-c2nc(C(=O)N3CCN(C)CC3)sc2-c2ccc(OC)cc2)cc1,Potency,[1],> 46 µM
same,Potency,[2],> 46 µM
same,Potency,[3],inactive
same,Potency,[4],inactive
same,Potency,[5],inactive
same,Potency,Furin (Homo sapiens),13.5 µM (active)
same,Potency,[6],24.1 µM (active)
same,Potency,[7],26.7 µM (active)
same,Potency,[8],inactive
same,Potency,[9],inactive
same,Potency,[10],inactive
same,Potency,[11],inactive
same,outcome,[12],inactive
same,Potency,[13],inactive
O=C(Nc1ccccc1)c1ccc2c(O)c(S(=O)(=O)c3ccc(Cl)cc3)c(=O)[nH]c2c1,Potency,Furin (Homo sapiens),inactive
same,Potency,[14],22.4 µM (active)
same,Potency,[15],inactive
same,Potency,[8],14.1 µM (active)
same,Potency,[16],398 µM (active)
same,Potency,[17],inactive
Cc1ccc2c(=O)c3ccccc3n(CCCN)c2c1C,Potency,Furin (Homo sapiens),24.1 µM (active)
same,Potency,[18],inactive
same,Potency,[7],21.2 µM (active)
same,Potency,[9],inactive
same,Potency,[19],inactive
Cc1ccc(NC(=O)c2ccc3c(O)c(S(=O)(=O)c4ccc(Cl)cc4)c(=O)[nH]c3c2)cc1,Potency,Furin (Homo sapiens),inactive
same,Potency,[14],22.4 µM (active)
same,Potency,[15],inactive
same,Potency,[8],6.31 µM (active)
same,Potency,[20],35.5 µM (active)
same,Potency,[17],inactive
O=C(O)c1ccc(C2Nc3ccccc3-c3nnc(SCc4ccc(Cl)cc4)nc3O2)cc1 (stereo not drawn),Potency,Furin (Homo sapiens),inactive
same,Potency,[14],20 µM (active)
same,Potency,[15],inactive
same,Potency,[8],15.8 µM (active)
same,Potency,[16],316 µM (active)
same,Potency,[20],89.1 µM (active)
same,Potency,[17],inactive
